# Data reported in ChEMBL document CHEMBL3988442, “University of Dundee, Small-Polar-MMV Screening Library” (2021).
# The whole screen tested about 38,000 compounds, of which about 1,200 (3.2%) showed an effect of 50% or more. The median lay at about -58%. Shown is part of a subset that was picked to be rich in strong results.
# Tested on: Plasmodium falciparum
# Assay: Calibr Malaria Delayed Death Assay SOP
# Type: functional, organism-based
# Design: scale not given: in the data most compounds retested in dose-response had high values
# Settings: concentration 4.99e-06 (unit not given; other assays of the set use mol/L)
row,Compound,Percent Effect
1,CS(=O)(=O)NC(=O)c1nnn(-c2cccc(F)c2)c1C1CC1,-54.99%
2,CCc1nc(CN2CCCC(N(C)CCn3cccn3)C2)no1 (centres undefined),-71.81%
3,CC(C)NC(=O)c1nnn(-c2ccccc2)c1C1CC1,-103.7%
4,Fc1cccc(-n2cc(CN3CCCCC3CCn3ccnc3)cn2)c1 (centres undefined),67.59%
5,C[C@@H]1CN(Cc2cn(C)nc2-c2ccccc2F)C[C@H](C)O1,-119.2%
6,CSCCC(Nc1nc(C)cc(C)n1)C(=O)NC(C)(C)CO (centres undefined),-11.3%
7,Cc1cc(NC(=O)Cc2ccccc2O)c[nH]c1=O,-29.46%
8,COC(=O)c1cnn(-c2cc(Oc3cccc(C)c3)ncn2)c1N,-10.04%
9,COCCN(C)C(=O)NCCc1coc(-c2ccc(C)cc2)n1,-79.36%
10,O=C(Nc1ccccn1)NC1CCN(c2ccccc2OC(F)F)C1 (centres undefined),9.794%
11,CCN1C[C@H]2[C@@H](C1)N(c1ncc(F)cn1)CC[C@H]2OC.O=C(O)C(F)(F)F.O=C(O)C(F)(F)F,33.74%
12,Fc1ccc(C2(CNC3=NCCN3)CCCC2)cc1.I,83.26%
13,CCS(=O)(=O)c1ccc(N2CCC(NC(C)=O)CC2)cc1,-87.36%
14,O=C(NC1CCCC1)C1Cc2nc(-c3ccsc3)sc2N1CC1CC1 (centres undefined),-48.35%
15,O=C1CN(C(=O)c2ccc(F)cc2)CC(O)CN1Cc1cccs1 (centres undefined),88.73%
16,CCn1nc(C)cc1C(=O)N1C[C@@H]2C[C@@H](c3noc(C)n3)O[C@@H]2C1,-70.6%
17,COc1cccc(CNCCNS(=O)(=O)Cc2ccccc2)c1,54.45%
18,Cc1c(C(=O)N2CCCC(O)(CN(C)C)CC2)c2cc(O)ccc2n1C (centres undefined),-101.4%
19,Fc1ccc(OCCCNC2=NCCCN2)cc1.I,2.763%
20,CCCNC(=O)CNc1ccccc1OCCC(=O)OC,-87.74%
21,Cn1ccnc1C(=O)N[C@@H]1CN(Cc2ccc(F)cc2)[C@@H]2CCCO[C@@H]21.O=C(O)C(F)(F)F,-85.57%
22,COCCC1COC2(CCN(C(=O)c3cccnc3)CC2)C1.O=C(O)C(F)(F)F (centres undefined),-117.3%
23,O=C(O)C(F)(F)F.O=C(c1ccncc1F)N1CC[C@@H]2CN(c3ncccn3)CCO[C@@H]2C1,-33.14%
24,Cc1cccc(C(=O)NCC2CCS(=O)(=O)C2)n1 (centres undefined),-33.59%
25,O=C1CC(c2ccc(F)cc2)c2cnn(C3CCCC3)c2N1 (centres undefined),-115.7%
26,O=C(CN1C[C@H]2CC[C@@H]1CN(Cc1ccccn1)C2)NCc1cccs1,67.17%

row,Compound,Percent Effect
1,O=C(O)C(F)(F)F.O=C(O)C(F)(F)F.c1cc(CN2CCCC3(COCCN(Cc4c[nH]nn4)C3)C2)cs1 (centres undefined),27.82%
2,Cn1cc(CN2CCOC3(CCCN(c4cccc(F)c4)C3)C2)cn1.O=C(O)C(F)(F)F.O=C(O)C(F)(F)F (centres undefined),-10.6%
3,Cc1noc2nc(C3CC3)c(Cl)c(C(=O)O)c12,-135.9%
4,O=C(O)C(F)(F)F.O=C(O)C(F)(F)F.c1ccc(CN2C[C@H]3CCC[C@@]3(COCC3CC3)C2)nc1,-73.03%
5,COc1cncc(-n2nc(C)c(CC(C)=O)c2C)c1,-95.89%
6,COc1ccc(CN2C[C@@H]3OCCN(C)[C@@H]3C2)cc1.O=C(O)C(F)(F)F,-49.2%
7,CC(c1ccncc1)N(C)S(C)(=O)=O (centres undefined),-81.75%
8,CCOC(C)C(=O)N1CCCN(Cc2csc(CC)n2)CC1 (centres undefined),-48.75%
9,O=C(CCCNCc1ccc(Cl)c2cccnc12)NC1CC1,8.752%
10,COCCNC(=O)Cn1cc2c(n1)c(C)nn2C,-119.4%
11,O=C(CC1CC1)N1CCO[C@H]2[C@H](OCCCn3cccn3)CC[C@@H]21.O=C(O)C(F)(F)F,-14.73%
12,C[C@]1(O)CN(Cc2ncccc2F)CC[C@@H]1Oc1cccc(F)c1,-43.28%
13,COC(=O)CCNC(=O)c1cc(-c2ccc(OC)cc2)nn1C,-127.7%
14,Cc1cnn(CC2CN(Cc3nc(-c4ccco4)no3)CCO2)c1 (centres undefined),-38.17%
15,Cc1[nH]ncc1C(C)NCc1ccc(F)cc1 (centres undefined),-52.77%
16,O=C(C1CCCO1)N1CCCC2(CCN(c3cccnc3)CC2)C1.O=C(O)C(F)(F)F (centres undefined),-72.8%
17,C[C@@H]1CN(C2(C(=O)N3CCNCC3)Cc3ccccc3C2)C[C@H](C)O1,61.74%
18,CS(=O)(=O)NC1CC2(CCN(CC3CC3)CC2)Oc2ccccc21.O=C(O)C(F)(F)F (centres undefined),-15.02%
19,CCN1C[C@H]2[C@@H](C1)N(S(=O)(=O)c1ccccc1)CC[C@H]2OC.O=C(O)C(F)(F)F,60.81%
20,O=C(NC[C@H]1OC[C@@H]2CN(Cc3ccco3)CC[C@@H]21)c1cscn1.O=C(O)C(F)(F)F,-201.4%
21,Cc1cc(C)cc(C(=O)NCCS(=O)(=O)N2CCSCC2)c1,-110.6%
22,COc1cccc(CNc2nnc(C(C)(C)C)o2)c1OC,-115.2%
23,Oc1ccc2oc3c(c2c1CN1CCOCC1)CCCC3,15.46%
24,Cc1ccc(CNC(=O)C2CCNC(=O)C2)c(OCCC(C)C)c1 (centres undefined),-137.1%
25,CNC(=O)c1cn2cc(-c3cccc(Cl)c3)n(CC=C(C)C)c(=O)c2n1,56.44%
26,CC(=O)Nn1ccc2c(nnc3c(-c4ccc(F)cc4)cnn32)c1=O,-66.29%

row,Compound,Percent Effect
1,Cc1cccc(C2(NCCCS(C)(=O)=O)CCCC2)c1,88.41%
2,O=C(COc1coc(CN2CCCCC2)cc1=O)Nc1cccc(Cl)c1,-36.85%
3,Cc1ccc(CN2CC[C@@H]3[C@@H](CO[C@H]3CN3CCN(C)CC3)C2)cc1.O=C(O)C(F)(F)F.O=C(O)C(F)(F)F.O=C(O)C(F)(F)F,-1.718%
4,Cc1cc(C)nc(N2CCCC(C(=O)Nc3n[nH]c(C(C)C)n3)C2)n1 (centres undefined),-27.75%
5,Cc1noc(Cl)c1CCC(=O)N1CCN(c2cnccn2)CC1,-135.5%
6,Cc1cc(C(=O)Nc2cnn(CC(F)(F)F)c2)nc(N2CCOCC2)n1,-108.9%
7,Cc1cc(C2CCCN(CC(=O)N3CCc4ccccc43)C2)n[nH]1 (centres undefined),-86.51%
8,O=C(CCN1CCc2[nH]nc(C(F)(F)F)c2C1)Nc1ccccc1,-17.85%
9,Cc1cccc(NC(=O)c2[nH]nc(C(C)C)c2Br)n1,55.91%
10,c1ccc(-c2cc(CN3C[C@@H]4CC[C@H](C3)N(CC3CC3)C4)on2)cc1,16.35%
11,Cc1ccc(CN(C)C(=O)c2ccc(NC3CC3)nc2)o1,-155.8%
12,CCCS(=O)(=O)N1Cc2nccn2CC(Cn2cncn2)C1 (centres undefined),-125.8%
13,COc1ccc(CC(C)(O)CNC(=O)Cc2cccs2)cc1 (centres undefined),-86.25%
14,Cc1csc([C@H]2C[C@H]3CN(Cc4cc(C)on4)CC[C@@H]3O2)n1.O=C(O)C(F)(F)F,-119%
15,O=C(Nc1ccccn1)C1CCN(Cc2cc3c(cc2O)OCO3)CC1,-119.6%
16,Cc1nn(C)c2nc(N3CCCC3c3nccs3)sc12 (centres undefined),-63.74%
17,c1ccc(-c2nc3c(c(NCCCn4cncn4)n2)CCNCC3)nc1,-4.332%
18,Cc1ccc(-c2ccc(=O)n(CC(=O)Nc3nccs3)n2)cc1,-17.67%
19,Cc1csc(CNC(=O)NCC(O)c2ccc(F)c(F)c2)n1 (centres undefined),2.8%
20,CC(NCC(=O)Nc1ccc(N2CCCCCC2)cc1)c1cccs1 (centres undefined),21.94%
21,O=C(c1cc(Br)ccc1Cl)N1CCN(Cc2ccco2)CC1,-2.5%
22,COc1cccc(CNc2ccc(F)c(Cl)c2)c1O,-125.4%
23,CN(Cc1ccccc1C(F)(F)F)C(C(N)=O)c1ccccc1 (centres undefined),-32.88%
24,COCCn1ccc(=O)c(OCC(=O)Nc2cccc(OC)c2)c1C,-50.47%
25,CN(C)CCCNC(=O)c1nc(Cc2c(Cl)cccc2Cl)no1,-74.09%
26,CN(Cc1nc2ccccc2c(=O)[nH]1)C[C@@H]1CCCN2CCCC[C@H]12,-16.14%

row,Compound,Percent Effect
1,CC1CCCN(C(=O)Nc2cccc(CN3CCOC3=O)c2)C1 (centres undefined),-90.51%
2,COCCN(C/C=C/c1ccccc1)Cc1nccs1,-11.48%
3,COc1nc2c(cc1C(=O)N1CCCCC1c1ccccn1)CCC2 (centres undefined),-121.2%
4,CCNc1ncc2c(n1)CN(c1ccc(C)c(C)c1)C2=O,-153.3%
5,Cc1ccc(C(F)(F)F)cc1NC(=O)C1CCCN1 (centres undefined),-141.5%
6,COC(=O)[C@H](C)NC(=O)c1cnc(Cc2ccc(F)cc2)s1,-108.7%
7,O=C1NCCCCC1Sc1ccc(F)cc1F (centres undefined),-40.24%
8,Cc1c(C)n(Cc2ccccn2)c2nc3c(c(N)c12)CCCC3,45.51%
9,CCN1CCN(Cc2c(C3CCCC3)[nH]c3ncccc23)CC1,-34.79%
10,O=C(NCc1cc2n(n1)CCCNC2)C1(c2ccccc2)CCCCC1,72.51%
11,Cc1nc2c(c(NCc3ccc(-c4ccccn4)s3)n1)CCNCC2,73.48%
12,CC(C)Nc1ncccc1C(=O)NCc1ncc[nH]1,-116.1%
13,CN1C(Cn2cccn2)C[C@@H]2CN(Cc3cnn(C)c3)CC[C@@H]21 (some centres undefined),-48.63%
14,CCC(=O)N1CCC2(CC1)C(=O)N(C)CCN2Cc1csc(C)n1.O=C(O)C(F)(F)F,-46.93%
15,Cc1ccc(O)c(CNc2cccc(CN3CCSCC3)c2)n1,-16.46%
16,Cc1cc(C2CCCN(CC(=O)N3CCCc4ccccc43)C2)n[nH]1 (centres undefined),-11.77%
17,COc1ccc(C(C)NCc2cscn2)cc1Cn1cccn1 (centres undefined),71.39%
18,Cc1ccc(C(=O)N2CCO[C@H]3[C@H](OCC4CCOCC4)CC[C@@H]32)o1,-19.31%
19,c1cncc(-c2nc(C3CC3)ncc2-c2ccnc(N3CCCC3)n2)c1,-168.7%
20,CC(O)CN1CCC(CNCc2cccc(Cl)c2)CC1 (centres undefined),87.41%
21,COCCN(Cc1cc(O)nc2ccccc12)C(=O)NC(C)C,-37.53%
22,CCC(CO)N(C/C(C)=C/c1ccco1)Cc1ccco1 (centres undefined),-44.13%
23,COc1ccc(NC(=O)Cn2nc(C)c(C(C)=O)c2C)cc1,89.56%
24,CCN1CCN(c2ccc(F)cc2C(C)NCc2ccnn2C)CC1 (centres undefined),75.25%
25,Cc1noc(C)c1CN1CCO[C@H]2CN(Cc3cnn(C)c3)C[C@H]21.O=C(O)C(F)(F)F.O=C(O)C(F)(F)F,11.54%
26,Cc1nc(CN2CCC3(C2)CN(Cc2ccco2)C3)cs1,1.617%
